Screens deposited in PubChem BioAssay by NMMLSC.
Avidin fluor: avidin bead compound fluorescence profile | Avidin beads, compound fluorescence 488/530 nm, flow cytometry; stronger effect = higher value | fluorescence (KMESF) at 10 µM | actives 0.38% (n = 220,000) | AID 1775; in the data active = fluorescence above about 47
GSH fluor: GSH bead compound fluorescence profile | actives 0.25% (n = 190,000) | fluorescence (KMESF) at 10 µM | GSH beads flow cytometry, compound fluorescence 488/530 nm; stronger effect = higher value | AID 1776; in the data active = fluorescence above about 89;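 note: glutathione beads carrying GST-tagged Bcl family fusion proteins plus one bare bead set; values are compound well signal with DMSO vehicle wells as background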
RGS16-Gao HTS: RGS16-Galphao interaction regulator (human) | actives 0.38% (n = 220,000) | binding response (% of control), % at 10 µM | bead-based flow cytometry RGS16-Galphao binding, fluorescence; actives lie on both sides | O15492+P09471;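 note: Galphao activated by GDP with aluminum fluoride before binding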
Target sequence (O15492 whole entry, looked up): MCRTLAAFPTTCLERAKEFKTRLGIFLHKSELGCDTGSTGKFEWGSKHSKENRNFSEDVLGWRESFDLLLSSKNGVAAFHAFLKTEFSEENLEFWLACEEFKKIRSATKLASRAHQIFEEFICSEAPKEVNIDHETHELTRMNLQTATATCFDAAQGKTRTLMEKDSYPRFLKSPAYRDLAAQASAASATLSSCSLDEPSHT
Target sequence (P09471 whole entry, looked up): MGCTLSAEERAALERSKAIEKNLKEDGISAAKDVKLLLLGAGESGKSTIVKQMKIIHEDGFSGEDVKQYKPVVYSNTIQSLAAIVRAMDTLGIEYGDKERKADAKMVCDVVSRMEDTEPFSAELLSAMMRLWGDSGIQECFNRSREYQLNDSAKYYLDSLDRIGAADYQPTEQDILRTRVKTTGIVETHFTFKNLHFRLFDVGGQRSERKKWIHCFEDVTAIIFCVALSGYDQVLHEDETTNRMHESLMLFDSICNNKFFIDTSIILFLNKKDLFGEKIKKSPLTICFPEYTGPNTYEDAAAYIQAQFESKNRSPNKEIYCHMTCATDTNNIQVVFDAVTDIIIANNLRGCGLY
RGS7-Gao: regulators of human RGS7-Galphao interaction; P09471; Multiplexed bead flow cytometry, RGS7-Galphao binding; actives lie on both sides; binding response (% of control), % at 10 µM; actives 0.35% (n = 220,000); in the data active = binding response below about 49% or above about 150%; inconclusive = no clear call, values can overlap the other calls; inactive = in between;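 note: fluorescent Galphao held in activated GDP-AlF4 state binding bead-coupled RGS7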
Target sequence (P09471 whole entry, looked up): as above
RGS4-Gao reg: human RGS4-Galphao interaction regulation; P09471; AID 1415; actives 0.33% (n = 220,000); Multiplexed bead flow cytometry, RGS4-Galphao binding; actives lie on both sides; binding response (% of control), % at 10 µM; in the data active = binding response below about 49% or above about 150%; inactive = in between;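 note: fluorescent Galphao activated with aluminum fluoride binding bead-coupled RGS4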
RGS8-Gao: human RGS8-Galphao interaction regulation. response (percent of control binding), % at 10 µM. multiplexed bead flow cytometry, RGS8-Galphao binding; actives lie on both sides. actives 0.34% (n = 220,000). P09471; in the data active = response below about 60% or above about 140%; inactive = in between;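 note: Galphao activated as the GDP aluminium fluoride complex binding bead-coupled RGS8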
RGS-Gao: regulators of human RGS4-Galphao interaction; actives 99% (n = 1,600); shares compounds with RGS16-Gao HTS; multiplexed bead flow cytometry, RGS–Galpha-o binding; RGS4–Galpha-o binding response, % at 10 µM; AID 1504;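 note: fluorescently labeled Galpha-o bound to GDP with aluminium fluoride binding biotinylated RGS beads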
Avidin counter: counter-screen: compounds disrupting biotin binding to avidin beads; shares compounds with RGS16-Gao HTS; streptavidin beads, fluorescein-biotin binding, flow cytometry; inhibition, % at 10 µM; 1,700 tested, under 10 active;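 active = inhibition above 50%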;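 note: median green fluorescence of gated singlet beads compared with DMSO control wells; 0% = DMSO wells and 100% = complete loss of bead fluorescence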
RGS8-Gao confirm: RGS8-Galphao interaction regulation, single point confirmation; shares compounds with RGS16-Gao HTS; bead-based flow cytometry RGS8-Galphao binding, fluorescence; actives lie on both sides; binding response (% of control), % at 10 µM; actives 3% (n = 1,700); AID 1836; in the data active = binding response below about 72% or above about 130%; inactive = in between;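 note: Galphao activated as GDP AlF4 complex before binding bead RGS8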
RGS7-Gao single: confirmation of regulators of human RGS7-Galphao interaction | shares compounds with RGS16-Gao HTS | bead-based flow cytometry RGS7-Galphao binding; actives lie on both sides | response (percent of control binding), % at 10 µM | actives 7.8% (n = 1,700); in the data active = response below about 75% or above about 130%; inactive = in between;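 note: fluorescent Galphao activated with GDP and aluminum fluoride binding bead-coupled RGS7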
RGS16-Gao conf: confirmation of regulators of human RGS16-Galphao interaction; shares compounds with RGS16-Gao HTS; bead-based flow cytometry, RGS16-Galphao binding; actives lie on both sides; response (% of control binding), % at 10 µM; actives 4% (n = 1,700); AID 1838; in the data active = response below about 74% or above about 130%; inactive = in between;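 note: Galphao activated as the GDP aluminium fluoride complex binding bead-coupled RGS16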
RGS4-Gao confirm: confirmation of regulators of human RGS4-Galphao interaction. shares compounds with RGS16-Gao HTS. actives 4% (n = 1,700). RGS4-Galphao binding, multiplexed bead flow cytometry; actives lie on both sides. binding response (% of control), % at 10 µM; in the data active = binding response below about 74% or above about 130%; inactive = in between
RGS19-Gao conf: confirmation of regulators of human RGS19-Galphao interaction; shares compounds with RGS16-Gao HTS; bead-based flow cytometry RGS19-Galphao binding; actives lie on both sides; response (percent of control binding), % at 10 µM; actives 5% (n = 1,700); in the data active = response below about 50% or above about 160%; inactive = in between;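 note: 100% = no compound control and 0% = blank background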
Starred values were filed as active, the others as inactive; i = inactive; ? = inconclusive; . = no result shown; [ ] = remark or other dose. Hits are enriched below; roughly 1.2% of the tested compounds scored in any of these assays. Unless noted, the rule behind the calls is not given here.

SMILES	Avidin fluor	GSH fluor	RGS16-Gao HTS	RGS7-Gao	RGS4-Gao reg	RGS8-Gao	RGS-Gao	Avidin counter	RGS8-Gao confirm	RGS7-Gao single	RGS16-Gao conf	RGS4-Gao confirm	RGS19-Gao conf
O=C(Nc1ccc(Cl)c(Cl)c1)Nc1ccccc1O	0	.	16*	?	13*	39*	.	-1	94	70*	87	85	66
C/C(=N\NC(=O)c1cc(C(C)C)[nH]n1)c1ccco1	3	7	190*[activator]	106	102	126	102*	2	101	102	101	100	108
CCCCN(Cc1cc2cc(OC)ccc2[nH]c1=O)C(=O)c1ccco1	5	11	101	107	106	103	.	.	.	.	.	.	.
O=C(c1cccc([N+](=O)[O-])c1)N1CCN(c2n[nH]c(=O)[nH]c2=O)CC1	9	.	96	?	96	99	.	.	.	.	.	.	.
COc1cc(C(=S)N2CCOCC2)ccc1OC(=O)c1cc([N+](=O)[O-])c(C)c([N+](=O)[O-])c1	6	5	6.2*	91	86	80	86*	-1	102	98	102	101	95
CCOC(=O)C1=C(N)OC2=C(C(=O)CCC2)C1c1ccccc1OCC (stereo not drawn)	172*	34	111	296*[activator]	135	97	135*	0	97	93	97	99	99
O=C(CSc1nnc(-c2cnccn2)n1Cc1ccco1)c1ccc2ccccc2c1	2	31	19*	25*	29*	22*	.	1	103	104	105	105	111
O=C(CSc1nc(O)cc(=O)n1-c1ccccc1)Nc1nc2ccccc2s1	6	.	98	?	97	99	.	.	.	.	.	.	.
CC(=O)c1ccccc1N(C(=O)c1ccco1)C(C(=O)NC1CCCC1)c1ccc(N2CCOCC2)cc1 (stereo not drawn)	9	17	100	95	98	98	.	.	.	.	.	.	.
CCn1c(C(=O)N2CCCC(C(=O)O)C2)cc2sccc21 (stereo not drawn)	4	64	24*	93	93	71	93*	-1	105	104	109	102	114
COc1ccc(C(=O)C[n+]2ccc3c(c2)nc(-c2cc(OC)c(OC)cc2OC)n3C)cc1	5	17	18*	68	75	61	75*	1	102	105	102	101	98
COc1ccc(C(=O)NC(=O)Nc2ncccc2C)cc1	2	48	2.9*	74	77	70	77*	-1	102	107	104	103	100
Cc1cc(C)c(C#N)c(SCCS(=O)(=O)c2ccc(C(C)(C)C)cc2)n1	.	30	.	.	.	.	.	3	100	97	98	97	92
Cc1ccc(NC(=O)CN2C(=O)S/C(=C\C(=O)Nc3ccc(Cl)cc3)C2=O)cc1	7	5	8.0*	75	79	79	79*	2	104	95	105	99	91
Cc1ccc(NS(=O)(=O)c2ccc(OCC(=O)NCc3cccnc3)cc2)cc1	1	13	23*	88	89	69	89*	1	98	94	100	96	95
O=C(Nc1ccc(S(=O)(=O)Nc2ccccn2)cc1)C(F)(F)F	6	16	97	92	93	97	.	.	.	.	.	.	.
Cc1ccc(C2(C)NC(=O)N(CC(=O)NCCC3=CCCCC3)C2=O)cc1 (stereo not drawn)	9	24	101	100	100	102	.	.	.	.	.	.	.
CCOc1ccc2sc(NS(=O)(=O)c3ccc(OC)c(OC)c3)nc2c1	.	42	.	.	.	.	.	0	101	102	99	99	107
Cc1nn(-c2ccccc2)c(N)c1Sc1ccccc1[N+](=O)[O-]	16	15	97	97	94	97	.	.	.	.	.	.	.
Cn1ccnc1C(=O)c1cc(SCC(=O)NCc2ccccc2)nc2ccccc12	8	8	101	108	102	97	.	.	.	.	.	.	.
COc1cc(/C=C(\C#N)C(=O)Nc2ccccc2C(=O)O)cc(Cl)c1OC	11	11	100	?	102	99	.	.	.	.	.	.	.
CCN(CC)S(=O)(=O)c1cc(C(=O)Oc2cccc(-c3cnc4ccccc4n3)c2)ccc1Br	-5	36	-29*	-8.5*	-30*	11*	.	-1	103	108	107	104	93
O=C(NCCc1ccncc1)Nc1cccc(Cl)c1	7	6	89	84	87	94	.	.	.	.	.	.	.
C/C(=N/NC(=O)c1cc(O)c(O)c(O)c1)c1ccc([N+](=O)[O-])cc1	0	9	-2.4*	6.2*	21*	8.8*	.	0	82	76	83	90	83
O=C(CSc1nc(Cc2ccccc2)nc2ccccc12)c1ccc2c(c1)OCCO2	9	46	96	102	98	99	.	.	.	.	.	.	.
SMILES	Avidin fluor	GSH fluor	RGS16-Gao HTS	RGS7-Gao	RGS4-Gao reg	RGS8-Gao	RGS-Gao	Avidin counter	RGS8-Gao confirm	RGS7-Gao single	RGS16-Gao conf	RGS4-Gao confirm	RGS19-Gao conf
CCc1cccc(C)c1NC(=S)N(CCN(C)C)C(C)c1cccnc1 (stereo not drawn)	6	17	98	104	104	104	.	.	.	.	.	.	.
COC(=O)c1cc(NS(=O)(=O)c2ccc(C(C)C)cc2)ccc1N1CCOCC1	7	.	102	?	100	103	.	.	.	.	.	.	.
O=C(CCn1nnc2ccccc21)N1CCN(c2ccccc2)CC1	.	43	.	.	.	.	.	0	102	106	102	102	102
N#C/C(=C/c1ccc(N2CCCCC2)o1)C(=O)Nc1ccc2ccccc2c1	111*	82	164	192*[activator]	177*[activator]	91	.	2	103	175*[activator]	138*[activator]	148*[activator]	220*[activator]
Cc1cc(N2CCN(c3nnnn3-c3ccccc3)CC2)n2ncnc2n1	3	31	554	120	131	140*[activator]	131*	0	95	85	95	90	111
CCCCN(C)C(=O)C1CCN(CCCc2ccccc2)CC1	291*	15	95	170*[activator]	121	89	121*	.	.	.	.	.	.
